Results from publication PMC8338941.

Molecular target: Large ribosomal subunit protein eL13A (UniProt Q12690)
Assay: cross-link between two proteins; cross-linking mass spectrometry

Large ribosomal subunit protein eL13A, sequence (Q12690 whole entry): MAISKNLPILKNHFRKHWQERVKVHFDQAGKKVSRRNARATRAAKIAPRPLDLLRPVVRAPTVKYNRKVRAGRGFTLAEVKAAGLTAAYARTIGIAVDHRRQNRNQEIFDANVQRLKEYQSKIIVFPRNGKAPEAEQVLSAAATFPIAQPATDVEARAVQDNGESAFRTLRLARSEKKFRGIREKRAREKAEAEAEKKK

Large ribosomal subunit protein uL29A, P0CX84
listed as a hit: yes

Large ribosomal subunit protein eL36B, O14455
listed as a hit: yes
